Measured values: PubChem BioAssay AID1455 (National Center for Advancing Translational Sciences (NCATS), 2008)
Records with an inconclusive call do not appear. Values without a mark were called inactive. Active and inactive are the calls of the source. The call rests on the fitted dose curve; in most records, active means well fitted inhibition curve with a large enough effect; inconclusive means small, poorly fitted or top-dose-only effect; inactive means no such curve, though single readings can be large or run the other way.

Molecular target: Ubiquitin carboxyl-terminal hydrolase 2 (Homo sapiens) (UniProt O75604)
Sequence (O75604 whole entry, looked up): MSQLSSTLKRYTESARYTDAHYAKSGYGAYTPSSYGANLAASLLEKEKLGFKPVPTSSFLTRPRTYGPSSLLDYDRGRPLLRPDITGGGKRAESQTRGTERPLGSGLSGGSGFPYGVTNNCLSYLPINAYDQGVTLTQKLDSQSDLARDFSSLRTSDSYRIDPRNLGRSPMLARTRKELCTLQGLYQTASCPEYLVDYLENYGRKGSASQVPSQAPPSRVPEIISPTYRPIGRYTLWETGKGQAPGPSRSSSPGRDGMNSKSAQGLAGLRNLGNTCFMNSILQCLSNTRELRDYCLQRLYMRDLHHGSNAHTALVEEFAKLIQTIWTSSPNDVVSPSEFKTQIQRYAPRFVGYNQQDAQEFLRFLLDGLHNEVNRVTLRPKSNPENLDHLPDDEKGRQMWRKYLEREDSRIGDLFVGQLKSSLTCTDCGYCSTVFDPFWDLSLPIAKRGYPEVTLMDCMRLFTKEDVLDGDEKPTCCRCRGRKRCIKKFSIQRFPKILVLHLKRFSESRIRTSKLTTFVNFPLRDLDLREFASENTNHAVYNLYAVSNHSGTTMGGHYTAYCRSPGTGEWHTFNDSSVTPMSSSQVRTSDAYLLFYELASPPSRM
Test: Confirmation Concentration-response Assay for Inhibitors of Ubiquitin-specific Protease USP2a
Settings: USP2 core, Ub-PLA2 coupled fluorescence, NBD C6-HPC; series mostly up to 38.3 µM; activity, negative = inhibition: at the top concentration
From the text: NIH Molecular Libraries Screening Centers Network [MLSCN] NIH Chemical Genomics Center [NCGC] MLSCN Grant: XO1-MH079852-01 PI Name: Nicholson, Ben. Progenra Inc, Malvern, PA NCGC Assay Overview: Homeostasis of cellular proteins is maintained through a combination of synthesis and degradation. The pathway that accounts for the majority of protein degradation is the ubiquitin-proteasomal pathway. Ubiquitin (Ub) is highly conserved in all cells and the generation of a multi-Ub chain typically targets proteins for degradation by the proteasome. However, ubiquitination is highly reversible and dynamic. Deubiquitination, the reverse process, is catalyzed through the action of enzymes referred to as isopeptidases or deubiquitinating enzymes (DUBs). This group of enzymes is collectively responsible for maintaining adequate pools of free ubiquitin and regulating the ubiquitination status of cellular proteins. The class of DUBs referred to as the ubiquitin-specific proteases (USP) family functions endoproteolytically to cleave Ub chains from a wide range of protein substrates. USP2a deubiquitinates fatty acid synthase (FASN) which has recently been identified as an emerging oncology target. To identify inhibitors of USP2a a cell-free assay was employed. […] The reporter enzyme chosen is phospholipase A2 (PLA2), which has an absolute requirement for a free amino terminus. Thus, fusion of a UBL to the N-terminus of PLA2 inactivates PLA2. When the UBL-PLA2 reporter enzyme is cleaved by USP2, the activated reporter can subsequently act on its substrate, which is the commercially available NBD C6-HPC (Invitrogen). Thus, this coupled assay gives a fluorescent read-out, which is generated through the cleavage of the PLA2 reporter enzyme. The assay, developed by Progenra, Inc. uses Ub-PLA2 and USP2a at near equal and low (nM) amounts and has been licensed for sale by LifeSensors, Inc. as the Ub-IsoPro1 kit.
NCGC Assay Protocol Summary: The assay buffer, prepared fresh at the day of the assay, contains 20mM Tris-HCl pH 8.0, 2mM CaCl2, 2mM beta-Mercaptoethanol, 0.1% DMSO. 3ul of 40nM (20nM final) USP2 core, which is stored on ice, is dispensed into a medium-binding black solid Kalypsys 1,536 well plate using the Kalypsys dispenser. The assay plate is then pinned with 23nL compound with the Kalypsys pintool in columns 5-48. The controls are pinned as follows: column 1&2 two-fold dilutions of 2M NEM in duplicate; column 3 DMSO; column 4 2M NEM (final concentration […]). The assay plate is incubated at RT for 30min. Subsequently, 3uL of 40nM (20nM final) Ub-PLA2 and 40uM (20uM final) NBD C6-HPC (stored on ice and protected from light) were dispensed into the plate using the Kalypsys dispenser. Plates were read immediately (0 Hour) on an Envision (Perkin Elmer) plate reader using the following wavelengths Ex 460nm /Em 535nm. Then, the assay plates were incubated for 2.5 hours and read again on the Envision using the same settings Data were normalized to the to AC100 inhibition (NEM). Concentration-response curves were fitted to the normalized data and the concentration-response curves were then classified based on curve quality (r2), response magnitude and degree of measured activity. The time zero reading was used to flag fluorescence artifacts. Keywords: ubiquitination, deubiquitination, proteases, profluorescent, MLSMR, MLSCN, NIH Roadmap, qHTS, NCGC

| Compound | activity, negative = inhibition | Potency |
| --- | --- | --- |
| COc1ccc(Cl)cc1NC(=O)CSc1nc(=O)[nH]c2c1CCC2 | -51.2% |  |
| Cc1ccc(S(=O)(=O)Cc2nc(-c3ccc(C(=O)NCc4ccccc4F)cc3)oc2C)cc1 |  | 14.1 µM (active) |
| COC(=O)c1c(NC(=O)CS(=O)(=O)c2ccc(C)cc2)sc2c1CCCCC2 | -4.33% |  |
| O=C(CCS(=O)(=O)c1ccccc1)N(Cc1cccnc1)c1nc2c(Cl)cccc2s1 | -20.5% |  |
| CCCCCC(=O)N1c2ccccc2C(C)(c2ccccc2)CC1(C)C (centres undefined) |  | 12.6 µM (active) |
| CCOC(=O)C1CCCN(c2c(C(=O)c3ccc(C)cc3)cnc3ccc(OCC)cc23)C1 (centres undefined) |  | 3.16 µM (active) |
| Cc1ccc(-n2nc3c(=O)n(CCCC(=O)NCCc4ccccc4Cl)nc(C)c3c2C)cc1 |  | 11.2 µM (active) |
| CCc1ccc(C(=O)c2c(N)c(-c3nc(-c4ccc5c(c4)OCO5)cs3)c3ccccn23)cc1 | -99.9% |  |
| Cc1cc(C)c2nc(N(Cc3cccnc3)C(=O)CCS(=O)(=O)c3ccccc3)sc2c1 | 3.88% |  |
| CCS(=O)(=O)c1nc(S(=O)(=O)c2ccc(C)cc2)c(NCC(C)C)s1 |  | 2.82 µM (active) |
| Cc1ccc([C@H]2Nc3ccc(S(=O)(=O)Nc4cccc(Cl)c4C)cc3[C@H]3C=CC[C@H]32)cc1 |  | 7.94 µM (active) |
| COc1ccc(C(=O)/C=C/c2cn(CC(O)CN(CC(C)C)CC(C)C)c3ccccc23)cc1OC (centres undefined) |  | 12.6 µM (active) |
| CCC(C)NC(=O)CSc1nc2cc3c(cc2c(=O)n1Cc1ccc(C(=O)NCCc2ccc(OC)c(OC)c2)cc1)OCO3 (centres undefined) | 24.3% |  |
| Oc1c(C(Nc2ccccn2)c2ccccc2F)ccc2cccnc12 (centres undefined) | 48.7% |  |
